Data taken from PubChem BioAssay (NCI).
This is part of a sample that, as a whole, favours compounds with a hit. Of some 83,000 tested, about 20% had one in any assay.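 48-hour exposure, single concentration, 96-well plates; percent growth endpoint where 0 means no net growth. Active: below 10.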 Unmarked numbers belong to inactive results. Activity calls are given as the source filed them.

Legend:
Test in all cases: NCI-60 one-dose screen, 48 h (100 = growth as untreated, 0 = no growth, -100 = all killed)
K-562 leukemia = details: 10 µM unless noted
MALME-3M melanoma = details: 10 µM unless noted
MDA-MB-231 breast = details: 10 µM unless noted
RXF 393 renal = details: 10 µM unless noted
SF-268 CNS = details: 10 µM unless noted
SF-295 CNS = details: 10 µM unless noted
SF-539 CNS = details: 10 µM unless noted
UACC-257 melanoma = details: 10 µM unless noted
M14 melanoma = details: 10 µM unless noted
HCT-15 colon = details: 10 µM unless noted
HT29 colon = details: 10 µM unless noted
SNB-75 CNS = details: 10 µM unless noted
U251 CNS = details: 10 µM unless noted
PC-3 prostate = details: 10 µM unless noted
SK-MEL-5 melanoma = details: 10 µM unless noted
UACC-62 melanoma = details: 10 µM unless noted
LOX IMVI melanoma = details: 10 µM unless noted
SK-MEL-2 melanoma = details: 10 µM unless noted
SNB-19 CNS = details: 10 µM unless noted
SK-MEL-28 melanoma = details: 10 µM

CC(C)C[C@H](C(=O)N[C@@H](C)C(N)=O)N1CC=CCN(O)S1(=O)=O
growth (K-562 leukemia): 117% [5 µM]
growth (MALME-3M melanoma): 148% [5 µM]
growth (MDA-MB-231 breast): 98.3% [5 µM]
growth (RXF 393 renal): 119% [5 µM]
growth (SF-268 CNS): 108% [5 µM]
growth (SF-295 CNS): 128% [5 µM]
growth (SF-539 CNS): 104% [5 µM]
growth (UACC-257 melanoma): 85.6% [5 µM]
growth (M14 melanoma): 108% [5 µM]
growth (HCT-15 colon): 102% [5 µM]
growth (HT29 colon): 93.1% [5 µM]
growth (SNB-75 CNS): 87.4% [5 µM]
growth (U251 CNS): 107% [5 µM]
growth (PC-3 prostate): 100% [5 µM]
growth (SK-MEL-5 melanoma): 106% [5 µM]
growth (UACC-62 melanoma): 108% [5 µM]
growth (LOX IMVI melanoma): 95.6% [5 µM]
growth (SK-MEL-2 melanoma): 103% [5 µM]

CN1C(=O)N(C)C2Nn3c(s/c(=C\c4ccc(Cl)cc4Cl)c3=O)=NC21 (stereo not given)
growth (K-562 leukemia): 19.5%
growth (MALME-3M melanoma): 72.5%
growth (MDA-MB-231 breast): 55.9%
growth (RXF 393 renal): 39.7%
growth (SF-268 CNS): 61.1%
growth (SF-295 CNS): 32.4%
growth (SF-539 CNS): 36%
growth (UACC-257 melanoma): 84.5%
growth (M14 melanoma): 21%
growth (HCT-15 colon): 43.8%
growth (HT29 colon): 37%
growth (SNB-19 CNS): 64%
growth (U251 CNS): 61.4%
growth (PC-3 prostate): 38.9%
growth (LOX IMVI melanoma): 58.3%
growth (SK-MEL-28 melanoma): 62.1%
growth (SK-MEL-2 melanoma): 89.2%

COc1ccc(-c2nsc3c2NC(=O)CC3c2cccc(OC)c2)cc1 (stereo not given)
growth (K-562 leukemia): 18.9%
growth (MALME-3M melanoma): 41.5%
growth (MDA-MB-231 breast): 73.3%
growth (RXF 393 renal): 16.8%
growth (SF-268 CNS): 62.3%
growth (SF-295 CNS): 15.5%
growth (SF-539 CNS): 13%
growth (UACC-257 melanoma): 74.7%
growth (M14 melanoma): 28.6%
growth (HCT-15 colon): 26.4%
growth (HT29 colon): 8.58% (active)
growth (SNB-75 CNS): -17.5% (active)
growth (U251 CNS): 37.8%
growth (PC-3 prostate): 23.8%
growth (SK-MEL-5 melanoma): 31.6%
growth (UACC-62 melanoma): 41.5%
growth (SK-MEL-28 melanoma): 45.3%
growth (SK-MEL-2 melanoma): 34.1%

CCCCN1CCN(c2ccc3nc(-c4ccc5nc(-c6ccc(C(F)(F)F)cc6)[nH]c5c4)[nH]c3c2)CC1
growth (K-562 leukemia): -65.8% (active)
growth (MALME-3M melanoma): -74.2% (active)
growth (MDA-MB-231 breast): -88.9% (active)
growth (RXF 393 renal): -82% (active)
growth (SF-268 CNS): -71.8% (active)
growth (SF-295 CNS): -84% (active)
growth (SF-539 CNS): -92.8% (active)
growth (UACC-257 melanoma): -16.2% (active)
growth (M14 melanoma): -63.5% (active)
growth (HCT-15 colon): -79% (active)
growth (SNB-75 CNS): -93.6% (active)
growth (SNB-19 CNS): -91.4% (active)
growth (U251 CNS): -86.6% (active)
growth (PC-3 prostate): -77% (active)
growth (SK-MEL-5 melanoma): 10.8%
growth (UACC-62 melanoma): -31.6% (active)
growth (LOX IMVI melanoma): -89.5% (active)
growth (SK-MEL-28 melanoma): -88.3% (active)
growth (SK-MEL-2 melanoma): -47.5% (active)

C=CCN1C(=O)/C(=c2\sc3n(c2=O)NC2C(N=3)N(CC)C(=O)N2CC)c2ccccc21 (stereo not given)
growth (K-562 leukemia): 11.3%
growth (MALME-3M melanoma): 67.6%
growth (MDA-MB-231 breast): 38.4%
growth (RXF 393 renal): 13.7%
growth (SF-268 CNS): 59.7%
growth (SF-295 CNS): 37.3%
growth (SF-539 CNS): -5.16% (active)
growth (UACC-257 melanoma): 82.4%
growth (M14 melanoma): 16.5%
growth (HCT-15 colon): 25%
growth (HT29 colon): 19.9%
growth (SNB-19 CNS): 44.5%
growth (U251 CNS): 45.8%
growth (PC-3 prostate): 30.5%
growth (UACC-62 melanoma): 35.5%
growth (LOX IMVI melanoma): 47.7%
growth (SK-MEL-28 melanoma): 59.9%
growth (SK-MEL-2 melanoma): 65.9%

CCN1C(=O)N(c2ccccc2)C2NN=c3s/c(=C4\C(=O)N(C(C)C)c5ccccc54)c(=O)n3C21 (stereo not given)
growth (K-562 leukemia): 10.6%
growth (MALME-3M melanoma): 65.2%
growth (MDA-MB-231 breast): 32.9%
growth (RXF 393 renal): -6.1% (active)
growth (SF-268 CNS): 36.7%
growth (SF-295 CNS): 17.9%
growth (SF-539 CNS): -2.62% (active)
growth (UACC-257 melanoma): 76.4%
growth (M14 melanoma): 10.9%
growth (HCT-15 colon): 17.7%
growth (HT29 colon): 9.74% (active)
growth (SNB-19 CNS): 35.7%
growth (U251 CNS): 25.9%
growth (PC-3 prostate): 25.7%
growth (UACC-62 melanoma): 37.6%
growth (LOX IMVI melanoma): 31.4%
growth (SK-MEL-28 melanoma): 62.8%
growth (SK-MEL-2 melanoma): 48.8%

COc1ccc(/C=c2\sc3n(c2=O)NC2C(N=3)N(C)C(=O)N2C)cc1 (stereo not given)
growth (K-562 leukemia): 89.3%
growth (MALME-3M melanoma): 97.6%
growth (MDA-MB-231 breast): 96.8%
growth (RXF 393 renal): 101%
growth (SF-268 CNS): 93.5%
growth (SF-295 CNS): 100%
growth (SF-539 CNS): 95.5%
growth (UACC-257 melanoma): 102%
growth (M14 melanoma): 96.5%
growth (HCT-15 colon): 96.4%
growth (HT29 colon): 103%
growth (SNB-19 CNS): 94.1%
growth (U251 CNS): 101%
growth (PC-3 prostate): 95.6%
growth (SK-MEL-28 melanoma): 104%
growth (SK-MEL-2 melanoma): 103%

CCN1C(=O)N(c2ccccc2)C2Nn3c(s/c(=C4\C(=O)N(C(C)C)c5ccccc54)c3=O)=NC21 (stereo not given)
growth (K-562 leukemia): 100%
growth (MALME-3M melanoma): 98.7%
growth (MDA-MB-231 breast): 99.4%
growth (RXF 393 renal): 112%
growth (SF-268 CNS): 98.7%
growth (SF-295 CNS): 98.4%
growth (SF-539 CNS): 100%
growth (UACC-257 melanoma): 104%
growth (M14 melanoma): 109%
growth (HCT-15 colon): 108%
growth (HT29 colon): 105%
growth (SNB-19 CNS): 96%
growth (U251 CNS): 104%
growth (PC-3 prostate): 106%
growth (UACC-62 melanoma): 97.5%
growth (LOX IMVI melanoma): 100%
growth (SK-MEL-28 melanoma): 118%
growth (SK-MEL-2 melanoma): 102%

COc1cc(/C=C2\Oc3cc(OCCCN4CCCC4)ccc3C2=O)cc(OC)c1
growth (K-562 leukemia): -63.3% (active)
growth (MALME-3M melanoma): 93%
growth (MDA-MB-231 breast): 53.7%
growth (RXF 393 renal): 60.4%
growth (SF-268 CNS): 72.5%
growth (SF-295 CNS): 85.7%
growth (SF-539 CNS): -90.3% (active)
growth (UACC-257 melanoma): 81.4%
growth (M14 melanoma): -60.1% (active)
growth (HCT-15 colon): 5.66% (active)
growth (HT29 colon): -42.4% (active)
growth (SNB-19 CNS): 64.7%
growth (U251 CNS): 18.3%
growth (PC-3 prostate): 39.3%
growth (UACC-62 melanoma): 71.1%
growth (LOX IMVI melanoma): -78% (active)
growth (SK-MEL-28 melanoma): 73.5%
growth (SK-MEL-2 melanoma): 108%
